An excerpt weighted towards active compounds, which were near 0.68% of everything screened.
Tb PYK inh: qHTS of Trypanosoma Brucei Inhibitors; pyruvate kinase (Trypanosoma brucei), Q57TT1; TbPYK enzyme, Kinase-Glo Plus ATP luminescence, 45 min; 410,000 compounds, 0.12% hits; Potency, µM (titrated, usually from 76.8 µM), for the others: at the top dose activity, negative = inhibition, most hits filed as inhibitors; note: nearly all actives have a fitted effect of over 50% in size
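TbPYK + substrate in 50 mM TEA pH 7.2, 100 mM KCl, 10 mM MgCl2, 0.05% BSA, 0.01% Tween-20; cpd pinned; ADP 130 uM final; 45 min RT; Kinase-Glo Plus 10 min; luminescence endpoint.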
LmPK inhibitor: qHTS Assay for Inhibitors of Leishmania Mexicana Pyruvate Kinase (LmPK); Q27686; purified LmPK, Kinase-Glo ATP luminescence, 1 h; Potency, µM (top dose mostly 57.5 µM), for inactives: top-dose activity change, negative = inhibition, actives largely listed as inhibitors; 290,000 compounds, 0.37% hits
Target sequence (Q27686 whole entry, looked up): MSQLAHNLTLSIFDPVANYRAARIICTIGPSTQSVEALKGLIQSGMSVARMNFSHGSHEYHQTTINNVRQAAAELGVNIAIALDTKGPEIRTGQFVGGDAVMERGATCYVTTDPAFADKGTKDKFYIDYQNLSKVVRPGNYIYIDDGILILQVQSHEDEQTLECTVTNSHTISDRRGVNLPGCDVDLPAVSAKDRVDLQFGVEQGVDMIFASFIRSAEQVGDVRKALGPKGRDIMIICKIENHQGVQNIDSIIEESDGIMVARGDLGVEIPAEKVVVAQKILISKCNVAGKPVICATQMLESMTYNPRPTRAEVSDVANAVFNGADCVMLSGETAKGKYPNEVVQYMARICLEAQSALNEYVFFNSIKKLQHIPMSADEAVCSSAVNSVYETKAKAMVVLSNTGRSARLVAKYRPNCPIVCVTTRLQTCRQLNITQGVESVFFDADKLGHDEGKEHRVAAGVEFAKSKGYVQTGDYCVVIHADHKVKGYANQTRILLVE
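Pyruvate kinase activity monitored as ATP production (luciferase luminescence). Conditions: 0.1 nM enzyme, 0.5 mM PEP, 0.1 mM ADP, 1 h, RT; normalized against uninhibited and no-enzyme wells.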
RE007 growth inh: qHTS Assay for Inhibitors of the HIV-1 protein Vpr; S. pombe RE007 Vpr strain, BacTiter-Glo ATP luminescence, 24 h; Potency, µM (series often up to 92.2 µM), without a hit: top-dose activity change, negative = less growth, most hits filed as inhibitors; 360,000 compounds, 0.21% hits; AID 651644, 2012; active = well fitted falling curve with a large enough effect; inconclusive = small, poorly fitted or top-dose-only effect; inactive = no such curve, though single readings can be large or run the other way; note: nearly all actives have a fitted effect of over 50% in size
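Fission yeast strain RE007, carrying one chromosomally integrated HIV-1 vpr copy, was seeded at OD 0.01 in PMG+AL medium with 23 nL pinned compound. After 24 h at 30 °C and 99% humidity, viability was read by BacTiter-Glo luminescence.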
AMA1-RON2 inh: qHTS for Inhibitors of AMA1-RON; Towards Development of Antimalarial Drug Lead: Primary Screen; Plasmodium falciparum AMA1 (3D7) - RON2 peptide interaction; AlphaScreen AMA1-biotinylated RON2 peptide binding; Potency, µM (doses to about 58.2 µM), for the others: top-dose activity change, negative = inhibition, actives largely listed as inhibitors; 360,000 compounds, 0.2% hits; AID 720542, 2013;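 note: 0% = vehicle wells and -100% = peptide control; nearly all actives have a fitted effect of over 45% in size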
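AMA1 (3D7) with his tag at 25 nM final met compounds first, then biotinylated RON2 peptide at 25 nM; detection used donor plus acceptor beads, 10 µg/mL apiece, read by AlphaScreen after 30 min at room temperature.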
* = called active by the depositor; ? = inconclusive; nt = no result given; [ ] = another dose, or the depositor's remark. Unless noted, calls come from the whole dose curve; as a rule, active = well fitted curve in the direction sought with a large enough effect; inconclusive = small, poorly fitted or top-dose-only effect, or another doubt; inactive = no such curve, though single readings can be large; an effect the other way counts as inactive or inconclusive. Unless noted, % is set by controls: 0 for no effect and ±100 for the full control effect; potency is the fitted concentration of half-maximal effect.

SMILES | Tb PYK inh | LmPK inhibitor | RE007 growth inh | AMA1-RON2 inh
Cc1ccsc1C(=O)Nc1ccc2c(c1)OCCO2 | ? | 16µM* | -24% | -6%
c1ccc(-c2nc(N3CCOCC3)sc2-c2ccccc2)cc1 | 3% | -8% | 3% | -15%
Cc1nc(SCCC(C)C)c([N+](=O)[O-])[nH]1 | -5% | 0% | 23% | 19%
COc1ccccc1N=Nc1nc(-c2ccccc2)c(-c2ccccc2)[nH]1 | -4% | -3% | 1% | 35µM*
COc1cccc(/C=N/Nc2nn3cnnc3c3ccccc23)c1 | -9% | 25µM* | -1% | 37%
CC(C)Cn1c(/C=C/c2ccccc2)nc2ccccc21 | -3% | 0% | ? | 49%[11.6 µM]
CCCCN1C(=O)N(C)C2NC(=O)NC21 (stereo not given) | -4% | 3% | 32% | 5%
CN(C)CC1CC/C(=C\c2ccc(O)cc2)C1=O (stereo not given) | ? | nt | 11µM* | 16%
O=C1CC(N2CCC(c3nc4ccccc4o3)CC2)C(=O)N1c1ccc(F)cc1 (stereo not given) | 6% | 3% | ? | -1%
CCOc1ccc2nc(NC(=O)c3ccccn3)sc2c1 | -11% | ? | 14µM* | 48%
O=C(CS(=O)(=O)c1ccccc1)c1ccc2c(c1)OCCO2 | 6% | 13µM* | 17% | 17%
COc1ccc(N2C(=O)CC(N(CCc3ccc(OC)c(OC)c3)C(=S)Nc3ccccc3)C2=O)cc1 (stereo not given) | -10% | 2% | 24% | 2%
CCOC(=O)N1CCN(C(=O)CSCc2ccccc2C)CC1 | -1% | 0% | 1% | 10%
Cc1ccc(/C(N)=N/OC(=O)c2ccc(C)cc2Cl)cc1 | -10% | -8% | ? | 7%
C[C@H]1CN(S(=O)C(C)(C)C)[C@@H](CCO)/C1=C\CCO (stereo not given in full) | -2% | nt | 7% | 4%
O=C1Nc2ccc([N+](=O)[O-])cc2OC1CCN1CCN(Cc2ccc3c(c2)OCO3)CC1 (stereo not given) | 3% | 3% | -11% | -4%
Cc1ccc(NC(=O)CCCn2c3ccccc3c(=O)c3cc(C)ccc32)c(Br)c1 | 1% | nt | nt | nt
CC(C)(C)c1cc(-c2n[nH]c(=S)n2-c2ccccc2F)n[nH]1 | ? | 14µM* | -12% | 78%
O=C(OCC(=O)N1CCCC1)c1cc2c(cc1[N+](=O)[O-])OCCO2 | 0% | nt | -2% | 0%
O=c1[nH][nH]c2c(N=Cc3ccccc3O)ccc(F)c12 | -18% | -23% | 6% | 11µM*
O=C(CO/N=C/c1ccc(OC(F)F)cc1)N1CCc2ccccc21 | -5% | 2% | 5% | 2%
COc1ccc(C(=O)N/N=C/c2ccc(N3CCOCC3)o2)cc1OC | 32µM* | ? | 25% | 42%
COc1ccc(Nc2c([N+](=O)[O-])ccc3c2=NC2(CCCCC2)N=3)cc1 | -12% | -6% | -26% | 8.9µM*
Cc1c(N)c(C(C)(C)C)cc(C(C)(C)C)c1[N+](=O)[O-] | 0% | -3% | 32µM* | ?
Cc1ccc(S(=O)(=O)Nc2ccc(O)c3ccccc23)c(C)c1 | -20% | 8.9µM* | -10% | -8%
S=c1[nH]nc(-c2cc(-c3ccco3)[nH]n2)n1-c1ccccc1Cl | ? | 21% | 16% | 40%
COc1ccccc1-c1nnc(NC(=O)C2=COCCO2)o1 | -3% | 0% | -2% | 57%
O=c1c2ccccc2nc(-c2ccccc2)n1-c1ccccc1 | 3% | -1% | 10% | -7%
CCOc1ccc(-c2cc(C(=O)NCCc3ccc(OC)c(OC)c3)c3c(-c4ccc(F)cc4)[nH]nc3n2)cc1 | -8% | nt | nt | nt
